Only some compounds are listed: those with a hit (about 3% of all), similar ones and a draw of the others.
EBV LMP1 NFkB: inhibitors of Epstein-Barr LMP1-induced NF-kappaB reporter. 350,000 compounds, 0.69% hits. AID 504558. inhibition, % at 12.5 µM. LMP1-induced NF-kappaB luciferase reporter cells, luminescence; in the data active means inhibition above about 41%; inconclusive means no clear call, values can overlap the other calls;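 further: 0% = neutral control wells and 100% = reference inhibitor control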
CF NFkB inh: cystic fibrosis NF-kB activation inhibition. KKLEB NF-kB-GFP reporter, PAF-induced, GFP fluorescence overnight. inhibition, % at 5 µM. 360,000 compounds, 0.86% hits. AID 588850;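 active means at least 50% inhibition at 5 µM, scaled per plate between neutral and stimulator controls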;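 further: PAF is a Pseudomonas aeruginosa culture filtrate used as stimulus; plate controls were PAF-stimulated DMSO wells for no effect and unstimulated DMSO wells for full effect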
Peg3 promoter: Peg3 promoter activity inhibition; HeLa PEG-Prom luciferase reporter, luminescence, overnight; inhibition, % at 20 µM; 360,000 compounds, 1.7% hits;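 active means inhibition of at least 50% at 20 µM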
HIF-2a inh: inhibitors of HIF-2a; 786-0 RCC cells HIF-2a reporter, luciferase luminescence, overnight; inhibition, % at 18.8 µM; 360,000 compounds, 0.72% hits; AID 624352;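 active means inhibition of the luminescence signal of 40% or more relative to plate controls, in a single-dose primary screen at 18.75 µM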
TRPM1 prom inh: MITF TRPM1 promoter inhibition in SK-MEL-5 cells; SK-MEL-5 TRPM1 promoter luciferase, 24 h; inhibition, % at 12.5 µM; 330,000 compounds, 0.83% hits; AID 488899;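 active means mean inhibition across replicates of 60% or more, whatever share of single replicates reaches that level; inconclusive means some that reach 60%, reason not given; inactive means mean inhibition across replicates below 60%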
KKLEB tox: reduces viability of KKLEB cystic fibrosis airway cells | KKLEB CF airway cells viability, ATPlite luminescence, overnight; stronger effect = lower value; cells stimulated with P. aeruginosa culture filtrate | activity change (cytotoxicity), % at 5 µM | 360,000 compounds, 0.36% hits | AID 602141;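 active means corrected activity change at or below -50% at 5 µM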
Mdm2-MdmX confirm: confirmation of inhibitors of human Mdm2/MdmX interaction, set 2; shares compounds with HIF-2a inh; SaOS-2 split-luciferase Mdm2/MdmX complementation, luminescence; inhibition, % at 8 µM; 740 compounds, 99% hits;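 active means mean inhibition of the luminescence signal across two replicates at or above 26 percent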
HIF-2a inh conf: HIF-2a inhibition, single concentration confirmation. shares compounds with HIF-2a inh. 786-0 RCC cells, HIF-2a luciferase reporter luminescence, overnight. inhibition, % at 18.8 µM. 1,800 compounds, 56% hits;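 active means mean inhibition across four replicates of at least 40 percent at the single tested concentration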
HIF-1a cs: inhibits HIF-1a reporter, a counter-screen for HIF-2a inhibitors. shares compounds with HIF-2a inh. MiaPaCa-2 HIF-1a luciferase reporter, desferoxamine, overnight. inhibition, % at 18.8 µM. 1,800 compounds, 72% hits;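 active means mean inhibition of the reporter signal across four replicates at the single tested dose of 50% or more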
* hit, by the source's call; ? = inconclusive; · = no result given.

SMILES	EBV LMP1 NFkB	CF NFkB inh	Peg3 promoter	HIF-2a inh	TRPM1 prom inh	KKLEB tox	HIF-2a inh conf	HIF-1a cs	others
COc1ccc(NC(=O)C(c2cccc3ccccc23)n2c(=O)c(-c3ccco3)nc3ccccc32)cc1 (configuration not stated)	·	·	·	11.8	·	·	·	·
CC(=O)c1ccc(Nc2nc(CN)cs2)cc1	·	-0.3	-11.4	5.2	·	-6.4	·	·
CC(C)Oc1ccc2ccccc2c1CNC[C@H]1O[C@@H](n2cnc(C(N)=O)n2)[C@H](O)[C@@H]1O	-9.1	-18.6	-7.3	3.7	2.7	5.1	·	·
O=C1OC(c2ccccc2)(c2ccc3cc(O)ccc3c2)c2ccccc21 (configuration not stated)	6.4	-1.1	78.8*	40.4*	5.7	-18.6	19.2	98.0*
C[C@H]1CN([C@@H](C)CO)S(=O)(=O)c2ccc(Br)cc2O[C@@H]1CN(C)S(=O)(=O)c1ccccc1F	·	-20.6	4.2	-4.7	·	16.3	·	·
Cc1ccc(/C=C2/SC(=S)N(CCCC(=O)Nc3ccc(O)cc3)C2=O)cc1	37.6	-10.0	-61.8	-8.0	44.0	4.0	·	·	Mdm2-MdmX confirm=100.7*
Cc1ccc(C(=O)OC(C)C(=O)NC2CCCCC2)cc1S(=O)(=O)N1CCCCC1 (configuration not stated)	-1.7	28.9	2.1	1.6	-1.7	-15.6	·	·
COc1cccc(N(C(=O)CCl)C(C(=O)NCCc2ccccc2)c2cccs2)c1 (configuration not stated)	35.6	93.9*	109.3*	93.1*	88.5*	-89.8*	98.0*	107.2*
CC1=C(C)C(=O)N(CCC(=O)O)C1=O	-4.3	13.8	5.2	20.4	-3.3	-1.3	·	·
CC1(C(=O)O)CCN1C(=O)c1cccc(C(F)(F)F)c1 (configuration not stated)	·	-2.4	-1.5	-1.1	·	8.7	·	·
CO[C@@H]1CN(C)C(=O)c2cc(NC(=O)Nc3ccc4c(c3)OCO4)ccc2OC[C@@H](C)N(C)C[C@H]1C	·	·	·	-12.5	·	·	·	·
CC1CC(C)(C)Nc2ccc(OC(=O)c3ccco3)cc21 (configuration not stated)	25.2	11.5	-16.1	44.9*	34.7	4.6	62.3*	71.0*
CCCC(=O)N1CCC1(C)C(=O)Nc1ccc2nccnc2c1 (configuration not stated)	·	-26.4	6.4	12.1	·	2.8	·	·
O=C1C=C(c2ccccc2Oc2ccccc2)C[C@@H](c2ccc(F)cc2)C1	-12.6	22.4	13.2	9.0	·	-8.4	·	·
O=C(O)c1ccc(NC2=C(Cl)C(=O)c3ccccc3C2=O)cc1	-1.5	92.4*	108.8*	93.9*	96.3*	-88.9*	·	·	Mdm2-MdmX confirm=101.3*
Cc1cccc(C)c1NC(=O)C1(C)CN(S(C)(=O)=O)CC(=O)N1Cc1ccc2c(c1)OCO2 (configuration not stated)	·	·	·	-12.9	·	·	·	·
COc1ccc(NC(=O)C2(C)CCN2CCOc2ccccc2)cc1OC (configuration not stated)	·	18.4	1.5	4.5	·	-5.3	·	·
CC(=O)c1ccccc1OCC(O)CN1CCN(CCN2C(=O)c3cccc4cccc(c34)C2=O)CC1 (configuration not stated)	0.8	-23.1	16.9	-7.1	-5.9	-17.8	·	·
CCN(CC(=O)Nc1c(F)cccc1F)C(=O)c1cc(S(=O)(=O)N(CC)CC)ccc1N1CCCCC1	-4.1	-32.8	39.9	47.6*	23.1	5.7	33.9	36.2
O=C(CCl)N1N=C(c2cccs2)CC1c1ccco1 (configuration not stated)	-9.0	15.9	40.8	18.6	35.3	-18.0	·	·	Mdm2-MdmX confirm=103.2*
O=C(c1ccccc1)c1cc(Cl)ccc1N1C(=O)C=CC1=O	8.9	58.0*	105.4*	75.0*	83.6*	-14.2	78.4*	-10.8
Cc1ccc(-c2cc(C(=O)NCCCN3CCOCC3)no2)cc1	8.1	11.8	0.5	84.3*	22.6	-20.3	82.4*	71.2*
CC(C)(C)OC(=O)N[C@@H](Cc1ccccc1)c1nnc(SCC(N)=O)o1	-6.7	-6.3	6.2	8.6	-1.1	15.1	·	·
CCC(OC(=O)c1ccc(S(C)(=O)=O)c([N+](=O)[O-])c1)C(=O)NC1C2CC3CC(C2)CC1C3 (configuration not stated)	·	103.6*	96.4*	81.1*	·	-74.2*	18.0	104.5*
COc1ccc(OC)c(NC(=O)c2nc(S(=O)(=O)Cc3ccccc3)ncc2Cl)c1	-1.0	89.2*	106.4*	88.9*	94.8*	-105.2*	99.1*	104.4*	Mdm2-MdmX confirm=102.7*
SMILES	EBV LMP1 NFkB	CF NFkB inh	Peg3 promoter	HIF-2a inh	TRPM1 prom inh	KKLEB tox	HIF-2a inh conf	HIF-1a cs	others
O=C(Nc1cccc(Cl)c1)Nc1cnccn1	-1.7	23.8	-45.1	-78.2	-20.5	-4.8	·	·
Cc1cnn(C(=O)c2cc(-c3ccccn3)nc3ccc(Cl)cc23)c1	-16.1	-1.1	3.9	10.7	21.8	3.1	·	·
Cc1ccc(C(=O)OCn2ncc(Cl)c(Cl)c2=O)cc1	89.2*	92.3*	102.0*	92.0*	105.4*	-93.8*	98.0*	107.0*
COC(=O)[C@@]1(C)[C@H]2C(=O)N(Cc3ccccc3)C(=O)[C@H]2[C@H]2CN=C(SCc3ccc(Cl)cc3)N21	69.9*	13.6	10.8	10.7	0.8	0.8	·	·	Mdm2-MdmX confirm=102.7*
CCc1nc2ccc(C(=O)Nc3cc(-c4ccccc4)ccc3OC)cn2c1N(CCN(C)C)CC1CC1	·	-3.9	98.2*	82.4*	·	-20.5	8.8	101.1*
O=C(NCCN1CCOCC1)c1ccc2c(c1)N(Cc1cccc(F)c1)C(=O)c1ccccc1S2	4.5	19.2	18.5	26.0	1.6	-2.7	·	·
COc1cc(/C=C2\COC/C(=C\c3ccc(O)c(OC)c3)C2=O)ccc1O	23.6	91.0*	100.6*	93.1*	78.7*	-43.8	·	·	Mdm2-MdmX confirm=102.7*
O=C(Oc1ccc2ccccc2c1)c1ccco1	0.6	17.8	-10.5	11.8	0.3	-2.7	·	·
Cc1ccc(NC(=O)c2nc(S(=O)(=O)Cc3ccccc3)ncc2Cl)cc1	24.2	92.0*	100.5*	94.6*	94.7*	-99.8*	98.3*	96.1*	Mdm2-MdmX confirm=102.2*
COc1cccc(/C=C/C(=O)c2ccc3c(c2)OCO3)c1OC	-2.8	5.5	-219.3	-198.1	·	-15.7	·	·
O=C(Nc1ccc(F)cc1)c1nc(S(=O)(=O)Cc2ccccc2)ncc1Cl	-1.6	101.3*	99.5*	85.7*	62.1*	-75.3*	99.4*	59.6*	Mdm2-MdmX confirm=101.7*
O=C(COc1ccc2ccccc2c1)N1c2ccccc2Sc2ccccc21	6.7	15.9	19.8	5.8	6.5	4.9	·	·
CCOC(=O)CC1(C)Sc2ccccc2N1S(=O)(=O)c1ccc(C)cc1 (configuration not stated)	·	·	·	12.6	·	·	·	·
CCc1ccc(NC(=O)c2cnn3ccccc23)cc1	34.6	4.4	36.8	49.8*	50.7	-17.3	67.9*	74.6*
COc1ccc(OCC(=O)N2CCc3ccccc32)c([N+](=O)[O-])c1	-21.3	7.0	-169.8	-190.9	·	-6.9	·	·

Source: PubChem BioAssay
